Reference: PubChem BioAssay AID588847 (Broad Institute, 2011)
Entries with a potency or affinity are not part of this list. Unmarked numbers belong to inactive results.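 The calls were made as follows: active = compounds lowering luciferase light with a fitted half-maximal dose at most twice the top tested dose; inconclusive = flat fit inhibiting 30 to 70%, or unreliable fit; inactive = the rest.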

Target: Luciferin 4-monooxygenase (Photuris pensylvanica) (UniProt Q27757)
Experiment: firefly luciferase enzyme inhibitors, dose response, counter-screen for HSF-1 reporter inhibitor project, biochemical, Cell Titer Glo, luminescence, cherry-picks (AID 588847)
Conditions: ATP; series mostly up to 26 µM; activity change, negative = inhibition: at the top concentration

Chain of Luciferin 4-monooxygenase (Photuris pensylvanica) (Q27757 whole entry, looked up): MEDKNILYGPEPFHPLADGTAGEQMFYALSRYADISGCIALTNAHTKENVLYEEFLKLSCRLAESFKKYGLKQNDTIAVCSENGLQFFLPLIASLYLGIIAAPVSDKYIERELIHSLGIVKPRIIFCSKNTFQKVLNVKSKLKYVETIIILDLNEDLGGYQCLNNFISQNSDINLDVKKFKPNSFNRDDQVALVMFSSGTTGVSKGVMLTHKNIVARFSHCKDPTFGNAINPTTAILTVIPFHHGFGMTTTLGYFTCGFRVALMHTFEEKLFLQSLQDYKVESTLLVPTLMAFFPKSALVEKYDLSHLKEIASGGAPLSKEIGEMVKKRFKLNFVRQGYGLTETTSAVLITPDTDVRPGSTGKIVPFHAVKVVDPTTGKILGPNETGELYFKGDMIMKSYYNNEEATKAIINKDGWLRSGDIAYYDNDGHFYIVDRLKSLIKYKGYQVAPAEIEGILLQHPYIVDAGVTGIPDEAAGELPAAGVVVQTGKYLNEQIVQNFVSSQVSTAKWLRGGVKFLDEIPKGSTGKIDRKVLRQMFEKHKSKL

SMILES	activity change, negative = inhibition [%]
CC(=O)OCC(=O)[C@@]12OC(C)(C)O[C@@H]1CC1C3C[C@H](F)C4=CC(=O)C=CC4(C)[C@@]3(F)C(O)CC12C (stereo partly drawn)	-5.62
Cc1ccc(C(=O)Nc2sc(C)c(-c3ccccc3)c2C(N)=O)cc1[N+](=O)[O-]	-12.8
CC(=O)[C@@]1(O)C(C)CC2C3C=C(C)C4=Cc5c(cnn5-c5ccccc5)C[C@]4(C)C3C(O)C[C@@]21C (stereo partly drawn)	-12.9
COc1cc([C@@H]2c3cc4c(cc3[C@H](O)[C@H]3COC(=O)[C@H]23)OCO4)cc(OC)c1OC	-6.03
Cc1nc(SCC(=O)Nc2nc3ccccc3s2)c(C#N)c(C)c1C	-11
O=C(Nc1ccc(F)cc1F)c1cc2nc3c(c(C(F)(F)F)n2n1)CCCC3	-7.45
COC(=O)c1ccccc1NC(=O)c1ccc(-c2ccc(Br)cc2)o1	-19.2
O=[N+]([O-])c1nn(-c2ccc3c(c2)OCCO3)n(O)c1=Nc1ccccc1	-5.15
